In the library only some 19% were active in any assay of this set; here they are far more common.
Pf growth 48h = inhibits P. falciparum growth in the first generation, 48 h | P. falciparum luciferase growth in erythrocytes, 48 h | Potency, µM (series often up to 28.7 µM), without a hit: at the highest dose activity change, negative = inhibition, most hits filed as inhibitors | 310,000 compounds, 5.9% hits | AID 504832; note: potency is the fitted concentration of half-maximal effect; % is set by controls: 0 for no effect and ±100 for the full control effect
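Cell-based growth assay: transgenic P. falciparum expressing firefly luciferase, cultured in red cells within RPMI 1640 containing 0.5% w/v Albumax, 24 mM bicarbonate and gentamycin. A drop in luciferase activity indicates inhibition.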
Shiga toxin inh = blocks Shiga toxin action in Vero cells; 290,000 compounds, 9.2% hits; inhibition, % at 38.7 µM; Vero cells, Shiga toxin protein synthesis inhibition reporter; in the data active = inhibition mostly above about 28%, no sharp cut-off; inactive = mostly below about 43%; note: 0% is about no effect
MARV entry inh = inhibitors of Marburg virus binding or cell entry | Marburg virus pseudotyped entry inhibition, cell reporter | Potency, µM (series often up to 37.8 µM), for the others: top-dose activity change, negative = inhibition, most hits filed as inhibitors | 300,000 compounds, 1.8% hits; calls by dose curve; tested in HEK293 cells; note: potency is the fitted concentration of half-maximal effect; % is set by controls: 0 for no effect and ±100 for the full control effect
Lassa entry inh = Lassa virus entry inhibition; Lassa virus pseudotype entry inhibition, cell reporter; 300,000 compounds, 1.2% hits; Potency, µM (top dose mostly 37.9 µM), inactives show at the highest dose activity change, negative = inhibition, hits mostly inhibitors; AID 540256; calls by dose curve; tested in HEK293 cells; note: potency is the fitted concentration of half-maximal effect; % is set by controls: 0 for no effect and ±100 for the full control effect; nearly all actives have a fitted effect of over 50% in size
Pf growth 96h = P. falciparum growth inhibition at 96 hours; P. falciparum luciferase reporter growth, 96 h; Potency, µM (top dose mostly 28.7 µM), for the others: at the highest dose activity change, negative = inhibition, hits mostly inhibitors; 320,000 compounds, 6.9% hits; note: potency is the fitted concentration of half-maximal effect; % is set by controls: 0 for no effect and ±100 for the full control effect
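Luminescence readout: decreased luciferase signal marks inhibited growth of reporter-expressing P. falciparum in infected red cells (2% hematocrit, 0.05% parasitemia final), exposed to compound two generations (96 h, 37 C, 5% CO2).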
CHX counter = counter-screen for Shiga toxin inhibitors: cycloheximide protein synthesis inhibition; cell reporter, cycloheximide protein synthesis inhibition counterscreen; max response, %; 300,000 compounds, 12% hits; AID 2314; in the data active = max response mostly above about 13%, no sharp cut-off; inactive = mostly below about 14%; note: read at 38.3 µM for the half of the compounds with a filed dose; 0% is about no effect
Active calls of the source: *; ? = inconclusive; nt = not tested or not shown; + = active, no number; [ ] = dose if it differs, or a comment. Unless noted, calls come from the whole dose curve; as a rule, active = well fitted inhibition curve with a large enough effect; inconclusive = small, poorly fitted or top-dose-only effect, or another doubt; inactive = no such curve, though single readings can be large or run the other way.

SMILES | Pf growth 48h | Shiga toxin inh | MARV entry inh | Lassa entry inh | Pf growth 96h | CHX counter
Cc1cc(C(=O)Nc2sc(C)c(C)c2C#N)no1 | 78% | 59* | 2% | 10% | nt | 41*
N#CC1=C(SCC(=O)c2ccc(Br)cc2)NC2=C(C(=O)CCC2)C1c1ccco1 (stereo unspecified) | ? | 7 | 8.9µM* | ? | nt | 1
Cc1ccc(NC(=O)C2CCCN2S(=O)(=O)c2cccc3nsnc23)c(C)c1 (stereo unspecified) | nt | nt | 6%[46.1 µM] | -1%[46.1 µM] | nt | nt
O=C(Nc1ccc(C(=O)N2CCCCC2)cc1)c1cccs1 | 42% | 68* | 18%[46.1 µM] | 14% | 30% | 19*
Cc1nc(Nc2cnc(/C=C/c3cc(C(=O)Nc4cccc(C(F)(F)F)c4)ccc3C)cn2)cc(N2CCNCC2)n1 | 0.74µM* | -15 | nt | nt | ? | -7
O=c1ccc2ccc(O)c(O)c2o1 | nt | nt | 8% | ? | nt | nt
COc1ccc(/C=C/C(=O)c2c(O)cc(C)oc2=O)c(OC)c1 | 116% | 8 | -7% | 15% | 21% | 24*
CC(Oc1ccccc1F)C(=O)Nc1ccc2ccccc2c1 (stereo unspecified) | 74% | 80* | ? | ? | 67% | 45*
COc1cc([N+](=O)[O-])ccc1NC(=O)C1C2C=CC(C2)C1C(=O)O (stereo unspecified) | ? | nt | nt | nt | 12µM* | -2
c1cncc(N=c2scc(-c3cccc4ccccc34)n2CCCn2ccnc2)c1 | 9.3µM* | -18 | ? | ? | 9.3µM* | -5
O=C(Cn1ncc(Cl)c(Cl)c1=O)N1CCN(S(=O)(=O)c2ccc3ccccc3c2)CC1 | -14% | -36 | 1.8µM* | ? | ? | -10
O=C1CCCN1CCC(=O)N1CCCC(Nc2ccc(F)c(F)c2)C1 (stereo unspecified) | -4% | 33* | 1%[46.1 µM] | 5% | ? | 13
Cc1ccc(NC(=O)C2CCN(S(=O)(=O)c3ccc4c(c3)OCCO4)CC2)nc1 | ? | nt | -10% | 8% | 6% | nt
Cc1[nH]c2ccccc2c1CCN(Cc1cccnc1)C(=S)NC(C)(C)C | 11%[0.00184 µM] | -8 | nt | nt | 13µM* | -2
CCCC(=O)C1=C(O)C(C(=O)OC)C(C)(C)CC1=NC(C)C (stereo unspecified) | -11% | -9 | 4% | 9% | 15% | -1
O=C(CSc1nnc(NC(=O)c2c(F)cccc2F)s1)NCc1ccco1 | 21% | nt | ? | 7% | 26% | nt
CCC(=O)Oc1ccc2oc(=O)cc(C)c2c1 | 11% | 14 | ? | 8% | -2% | 10
Cc1ccc(CN2C(=O)S/C(=C\c3ccccc3OCC(=O)O)C2=O)cc1 | 5% | 11 | -17% | 1% | 5.2µM* | -1
CCCOc1ncnc2c1[nH]c1ccccc12 | 68% | 60 | -12% | -17% | 65% | 42*
CCn1cc(C(=O)NCC2CCCO2)c(=O)c2cc(F)c(N3CCN(C)CC3)cc21 (stereo unspecified) | 8% | -16 | -21% | 9% | 4% | 1
COC(=O)CSc1cnc2ccccc2n1 | 3% | -5 | 21% | 12% | -4% | -5
CC1CC(C)CN(C(=O)C2CCN(S(=O)(=O)c3cccs3)CC2)C1 (stereo unspecified) | -5% | -7 | 8%[46.1 µM] | -13% | -13% | -4
COc1cc(/C(O)=C(\C#N)c2nc3ccccc3[nH]2)cc(OC)c1OC | ? | 8 | nt | nt | 15µM* | 1
CCC(=O)Nc1ccc(C(=O)CSc2nc3ccc(C)cc3[nH]2)cc1 | 22% | 4 | ? | 14% | 27% | 19*
c1ccc(NN=C2c3ccccc3-c3ccccc32)cc1 | nt | nt | -8%[46.1 µM] | 4%[46.1 µM] | nt | nt
SMILES | Pf growth 48h | Shiga toxin inh | MARV entry inh | Lassa entry inh | Pf growth 96h | CHX counter
CCC(=O)Nc1ccc2nc(C3CC3)n(Cc3ccc(C(C)(C)C)cc3)c(=O)c2c1 | 195% | 90* | nt | nt | 26% | 57*
CN1CCCN(C(=O)CC(c2ccccc2)c2ccccc2)CC1 | -5% | -5 | nt | nt | 31% | -7
O=C(Cn1cc(S(=O)(=O)Cc2ccc(F)cc2)c2ccccc21)NCCc1ccccc1 | nt | nt | nt | 22%[46.1 µM] | nt | nt
Cc1ccnc(NC(=O)Cn2c(=O)oc3ccccc32)c1 | 51% | 60* | nt | nt | 64% | 20*
Cc1[nH][nH]c(=O)c1N=Nc1ccccc1Cl | 0% | 56* | 27% | -12% | 22% | 22*
Cc1cccc(C(=O)NCCC(=O)Nc2nc(C)c(Cc3ccc4c(c3)OCO4)s2)c1 | -2% | 16 | ? | -18% | -2% | 9
O=C(CCc1nnc(-c2ccc3c(c2)OCO3)o1)N(Cc1ccncc1)CC1CCCO1 (stereo unspecified) | ? | 36 | nt | nt | 4% | -4
